From PubChem BioAssay (Tox21) come the findings set out here.

Test [1] can be described thus: Human pregnane X receptor (PXR) small molecule agonists, qHTS cell viability counter screen (AID 1346977). Also: nearly all actives have a fitted effect of over 50% in size. Also: potency is read from the fitted curve at half-maximal effect. The gist of the method:
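PXR-Luc HepG2 cells (2,000/well, 5% charcoal-stripped FBS) preincubated 5 hr, then exposed to compounds 24 hr at 37 C. Viability read in the same wells by CellTiter-Fluor fluorescence, reagent added at 23 hr, 1 hr incubation.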
On the technique in general: In qHTS, concentration-response curves come from the screen itself.

The nature of test [2]: Caspase-3/7 induction in HepG2 cells by small molecules, qHTS assay (AID 1346978). Also: nearly all actives have a fitted effect of over 15% in size. The gist of the method: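 Wild-type HepG2 cells, 2,000/well, settled 5 hr at 37 C and 5% CO2, then compound-treated for 17 hr; caspase-3/7 activity read by luminescent Caspase-Glo 3/7 after 30 min at room temperature.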
A short description of test [3]: Caspase-3/7 induction in CHO-K1 cells by small molecules, qHTS cell viability counter screen (AID 1346979). Also: nearly all actives have a fitted effect of over 35% in size. Also: potency is read from the fitted curve at half-maximal effect. Put shortly:
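Wild-type CHO-K1 cells (1,500/well) treated with compound after 5 h plating; after 16 h at 37C, viability read as CellTiter-Fluor fluorescence following 1 h reagent incubation, in the same wells as the caspase read.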

Test [4] can be described thus: Caspase-3/7 induction in CHO-K1 cells by small molecules, qHTS assay (AID 1346980). Also: nearly all actives have a fitted effect of over 15% in size. Put shortly:
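Wild-type CHO-K1 cells exposed to compounds for 17hr at 37 C, 5% CO2. Caspase-3/7 activity then measured by Caspase-Glo 3/7 luminescence after 30min at room temperature.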

Test [5] can be described thus: Caspase-3/7 induction in HepG2 cells by small molecules, qHTS cell viability counter screen (AID 1346981). Also: nearly all actives have a fitted effect of over 30% in size. Also: potency is read from the fitted curve at half-maximal effect. As to activity change, negative = cytotoxicity: series mostly up to about 92 µM. The gist of the method: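 Treatment of HepG2 cells with DMSO-delivered compounds ran 16 hr at 37 C following a 5-hr pre-incubation of 2,000 cells/well. CellTiter-Fluor fluorescence, read after 1 hr, served as the viability measure in a qHTS format.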
Test [6] has as its target Nuclear receptor subfamily 1 group I member 2 (Homo sapiens) (UniProt O75469). Kind of test: Human pregnane X receptor (PXR) small molecule agonists, qHTS assay (AID 1346982). Also: nearly all actives have a fitted effect of over 35% in size. The gist of the method: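 Stable HepG2 line reporting PXR-mediated CYP3A4 expression via luciferase. Treatment: 24 hr with compounds in DMSO at 37 C. Detection: ONE-Glo luminescence.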
The target in test [7] is Nuclear receptor subfamily 1 group I member 2 (Rattus norvegicus) (UniProt Q9R1A7). Kind of test: Rat pregnane X receptor (rPXR) activation by small molecules, qHTS assay (AID 1346983). Also: nearly all actives have a fitted effect of over 20% in size. The settings on record: rPXR luciferase reporter cells, One-Glo luminescence, 24 h; max activation: stronger effect = higher value. Put shortly:
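Cell-based rPXR activation assay: rPXR cells, 2,000 per well, rested 5hr at 37 C, then exposed to compounds in DMSO for 24 hr at 37 C. Luciferase activity read by One-Glo luminescence after 30 min at room temperature.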

Test [8] addresses Nuclear receptor subfamily 1 group I member 2 (Homo sapiens) (UniProt O75469). Kind of test: CYP3A4 induction through human pregnane X receptor (PXR) by small molecules, qHTS assay (AID 1346984). Also: nearly all actives have a fitted effect of over 40% in size. Put shortly:
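After 24 h at 37C with compound, DPX-2 cells (HepG2, co-transfected PXR response element and CYP3A4 promoter-luciferase) got 3uM final P450-Glo Luciferin-IPA for 3 h; One-Glo luminescence followed.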

The target is the same in test [9]. Description: Human pregnane X receptor (PXR) activation by small molecules, qHTS assay (AID 1346985). Also: nearly all actives have a fitted effect of over 40% in size. Put shortly: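 DPX-2 cells (HepG2 co-transfected with a PXR response element and a CYP3A4-promoter luciferase construct) were seeded at 2,000 per well, rested 5 hr at 37C, then exposed to DMSO-dissolved compounds for 24 hr. Activation was read as luciferase luminescence.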

Test [10] addresses Cytochrome P450 2D6 (Homo sapiens) (UniProt P10635). Description: Cytochrome P450 Family 2 Subfamily D Member 6 (CYP2D6) small molecule antagonists: luciferase reporter qHTS assay (AID 1671196). Also: nearly all actives have a fitted effect of over 50% in size. Also: potency is read from the fitted curve at half-maximal effect. As to activity change, negative = inhibition: series mostly up to about 120 µM. The gist of the method: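 Chemicals tested for interference with CYP2D6 activity; proluciferin substrate, NADPH regeneration, 1 h at room temperature, luminescent detection.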
On the technique in general: Reporter assays use an easily measured gene product as a stand-in for the process of interest.

The target of test [11] is Cytochrome P450 2C9 (Homo sapiens) (UniProt P11712). Description: Cytochrome P450 Family 2 Subfamily C Member 9 (CYP2C9) small molecule antagonists: luciferase reporter qHTS assay (AID 1671198). Also: nearly all actives have a fitted effect of over 50% in size. Also: potency is read from the fitted curve at half-maximal effect. As to activity change, negative = inhibition: series mostly up to about 120 µM. Put shortly:
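P450-Glo proluciferin substrate with CYP2C9 enzyme; 10 min RT preincubation, then NADPH regeneration 1 h at 37C; luciferin detection reagent 20 min RT, luminescence in relative luminescence units.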

Test [12] has as its target Cytochrome P450 1A2 (Homo sapiens) (UniProt P05177). Description: Cytochrome P450 Family 1 Subfamily A Member 2 (CYP1A2) small molecule antagonists: luciferase reporter qHTS assay (AID 1671199). Also: nearly all actives have a fitted effect of over 50% in size. Also: potency is read from the fitted curve at half-maximal effect. As to activity change, negative = inhibition: series mostly up to about 120 µM. The gist of the method:
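Read-out is luminescence from luciferin detection reagent (20 min) proportional to CYP1A2 activity; compounds in DMSO preincubated 10 min with enzyme and proluciferin substrate, then NADPH regeneration solution, 1 h, room temperature.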

Test [13] addresses Cytochrome P450 3A4 (Homo sapiens) (UniProt P08684). Kind of test: Cytochrome P450 Family 3 Subfamily A Member 4 (CYP3A4) small molecule antagonists: luciferase reporter qHTS assay (AID 1671201). Also: nearly all actives have a fitted effect of over 50% in size. Also: potency is read from the fitted curve at half-maximal effect. As to activity change, negative = inhibition: series mostly up to about 120 µM. The gist of the method:
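P450-Glo CYP3A4 luminescent assay: compounds preincubated 10 min at room temperature with enzyme and proluciferin substrate, NADPH regeneration added, 1 h room-temperature reaction, stopped with luciferin detection reagent; luminescence read after 20 min. Ketoconazole positive control.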

For test [14], the target named is Cytochrome P450 2C19 (Homo sapiens) (UniProt P33261). Description: Cytochrome P450 Family 2 Subfamily C Member 19 (CYP2C19) small molecule antagonists: luciferase reporter qHTS assay (AID 1671197). Also: nearly all actives have a fitted effect of over 65% in size. Also: potency is read from the fitted curve at half-maximal effect. As to activity change, negative = inhibition: series mostly up to about 120 µM. The gist of the method:
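Inhibition of CYP2C19 was scored from loss of luminescence in a P450-Glo proluciferin substrate assay, NADPH-started and run 1 h at 37C, with ketoconazole as positive control.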

Test [15] concerns the target Voltage-gated inwardly rectifying potassium channel KCNH2 (Homo sapiens) (UniProt Q12809). Kind of test: Human Ether-a-go-go-Related Gene (hERG) channel small molecule antagonists: fluorescence cell-based qHTS assay (AID 1671200). The gist of the method:
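hERG-U2OS cells plated overnight at 37 C, loaded with FluxOR II dye 1 h at RT in dark; after 10 min, thallium stimulus added. Fluorescence (480/540 nm) read kinetically for 2 min at 1 s intervals.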
Background: hERG is a cardiac potassium channel; its block is linked to QT prolongation.

Values without a mark were called inactive. Results filed as inconclusive are left out. Active and inactive are the calls of the source. Calls follow the shape of the dose curve; as a rule, active = well fitted curve in the direction sought with a large enough effect in the repeat runs; inconclusive = weak or mixed curves; inactive = no such curve, though single readings can be large; an effect the other way counts as inactive or inconclusive.
% is scaled to controls: 0 for no effect and ±100 for the full control effect.

Cytochrome P450 2D6 (Homo sapiens), sequence (P10635 whole entry, looked up): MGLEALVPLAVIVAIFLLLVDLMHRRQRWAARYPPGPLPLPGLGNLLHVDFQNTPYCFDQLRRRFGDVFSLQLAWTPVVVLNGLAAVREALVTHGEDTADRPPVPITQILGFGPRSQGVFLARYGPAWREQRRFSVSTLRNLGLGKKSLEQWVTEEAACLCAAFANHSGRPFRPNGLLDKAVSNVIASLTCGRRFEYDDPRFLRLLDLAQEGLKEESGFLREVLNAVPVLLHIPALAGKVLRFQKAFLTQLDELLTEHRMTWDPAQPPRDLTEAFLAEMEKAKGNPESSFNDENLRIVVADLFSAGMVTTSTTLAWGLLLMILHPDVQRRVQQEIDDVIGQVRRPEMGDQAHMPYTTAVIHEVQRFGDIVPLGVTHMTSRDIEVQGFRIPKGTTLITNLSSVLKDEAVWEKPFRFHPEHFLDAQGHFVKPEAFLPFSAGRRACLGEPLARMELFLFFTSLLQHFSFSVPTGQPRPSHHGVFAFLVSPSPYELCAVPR
Cytochrome P450 1A2 (Homo sapiens), sequence (P05177 whole entry, looked up): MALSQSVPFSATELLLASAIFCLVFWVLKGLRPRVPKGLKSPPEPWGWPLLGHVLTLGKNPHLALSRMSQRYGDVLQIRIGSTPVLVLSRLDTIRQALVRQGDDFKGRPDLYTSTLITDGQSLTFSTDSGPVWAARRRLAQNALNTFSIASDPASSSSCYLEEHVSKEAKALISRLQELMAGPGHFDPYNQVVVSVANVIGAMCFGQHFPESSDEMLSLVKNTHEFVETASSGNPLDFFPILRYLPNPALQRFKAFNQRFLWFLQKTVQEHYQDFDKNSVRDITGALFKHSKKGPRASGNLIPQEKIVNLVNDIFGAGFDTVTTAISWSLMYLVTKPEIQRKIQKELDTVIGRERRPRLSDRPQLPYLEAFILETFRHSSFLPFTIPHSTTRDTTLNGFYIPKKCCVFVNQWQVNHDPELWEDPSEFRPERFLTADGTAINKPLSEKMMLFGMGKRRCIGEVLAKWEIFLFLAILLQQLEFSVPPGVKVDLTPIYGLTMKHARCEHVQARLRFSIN
Nuclear receptor subfamily 1 group I member 2 (Rattus norvegicus), sequence (Q9R1A7 whole entry, looked up): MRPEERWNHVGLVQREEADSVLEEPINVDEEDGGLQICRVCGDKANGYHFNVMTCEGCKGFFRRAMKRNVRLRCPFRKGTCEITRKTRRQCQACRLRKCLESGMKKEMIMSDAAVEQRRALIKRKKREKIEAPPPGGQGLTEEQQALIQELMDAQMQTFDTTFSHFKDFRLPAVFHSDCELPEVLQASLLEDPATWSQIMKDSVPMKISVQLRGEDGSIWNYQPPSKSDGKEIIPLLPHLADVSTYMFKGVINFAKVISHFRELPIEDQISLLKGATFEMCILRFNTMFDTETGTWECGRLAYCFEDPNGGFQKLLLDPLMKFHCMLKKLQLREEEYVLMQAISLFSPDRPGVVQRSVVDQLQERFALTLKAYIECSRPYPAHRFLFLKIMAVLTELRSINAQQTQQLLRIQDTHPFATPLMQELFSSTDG
Cytochrome P450 2C9 (Homo sapiens), sequence (P11712 whole entry, looked up): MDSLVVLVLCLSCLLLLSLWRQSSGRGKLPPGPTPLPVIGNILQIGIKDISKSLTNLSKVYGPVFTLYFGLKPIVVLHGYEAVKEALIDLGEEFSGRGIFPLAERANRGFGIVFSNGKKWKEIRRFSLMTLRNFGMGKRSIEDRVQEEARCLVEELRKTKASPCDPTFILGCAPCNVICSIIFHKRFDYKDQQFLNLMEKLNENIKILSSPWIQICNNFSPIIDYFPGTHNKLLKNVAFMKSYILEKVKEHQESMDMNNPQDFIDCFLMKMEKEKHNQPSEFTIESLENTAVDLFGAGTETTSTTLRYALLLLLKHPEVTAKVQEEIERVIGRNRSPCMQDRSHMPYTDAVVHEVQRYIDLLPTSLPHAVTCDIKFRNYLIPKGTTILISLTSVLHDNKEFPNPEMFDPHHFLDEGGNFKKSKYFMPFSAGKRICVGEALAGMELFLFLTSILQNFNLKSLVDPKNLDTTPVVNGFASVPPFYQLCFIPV
Voltage-gated inwardly rectifying potassium channel KCNH2 (Homo sapiens), sequence (Q12809 whole entry, looked up): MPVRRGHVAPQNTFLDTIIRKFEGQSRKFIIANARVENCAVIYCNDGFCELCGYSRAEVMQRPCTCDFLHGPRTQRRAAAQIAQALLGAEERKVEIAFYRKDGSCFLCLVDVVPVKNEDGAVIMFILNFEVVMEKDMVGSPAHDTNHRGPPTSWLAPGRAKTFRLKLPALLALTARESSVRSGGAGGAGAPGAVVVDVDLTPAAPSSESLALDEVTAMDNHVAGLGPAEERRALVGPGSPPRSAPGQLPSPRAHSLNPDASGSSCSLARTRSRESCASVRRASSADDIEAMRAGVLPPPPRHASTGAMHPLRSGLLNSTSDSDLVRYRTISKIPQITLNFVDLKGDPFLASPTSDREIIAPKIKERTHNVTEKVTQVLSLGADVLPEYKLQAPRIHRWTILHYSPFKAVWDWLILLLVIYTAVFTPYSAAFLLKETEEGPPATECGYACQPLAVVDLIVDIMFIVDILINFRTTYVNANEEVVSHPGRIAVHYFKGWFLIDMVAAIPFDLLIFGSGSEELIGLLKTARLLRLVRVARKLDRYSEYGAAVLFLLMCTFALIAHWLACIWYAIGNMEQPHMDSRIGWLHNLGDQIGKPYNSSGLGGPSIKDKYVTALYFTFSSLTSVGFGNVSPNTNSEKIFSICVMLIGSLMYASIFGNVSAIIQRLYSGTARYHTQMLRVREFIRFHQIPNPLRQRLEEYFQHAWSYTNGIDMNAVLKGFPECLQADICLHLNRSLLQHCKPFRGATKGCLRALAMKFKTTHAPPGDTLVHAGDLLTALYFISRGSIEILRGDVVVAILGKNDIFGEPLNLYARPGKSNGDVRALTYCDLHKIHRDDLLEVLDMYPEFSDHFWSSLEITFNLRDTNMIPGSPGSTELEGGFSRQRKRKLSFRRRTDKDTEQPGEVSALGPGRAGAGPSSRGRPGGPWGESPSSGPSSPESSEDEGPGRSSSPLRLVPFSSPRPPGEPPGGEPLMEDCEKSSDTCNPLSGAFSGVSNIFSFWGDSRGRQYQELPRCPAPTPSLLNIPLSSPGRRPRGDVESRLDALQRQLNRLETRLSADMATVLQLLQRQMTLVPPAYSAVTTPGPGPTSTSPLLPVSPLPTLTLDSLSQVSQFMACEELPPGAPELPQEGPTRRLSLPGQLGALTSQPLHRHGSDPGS
Cytochrome P450 2C19 (Homo sapiens), sequence (P33261 whole entry, looked up): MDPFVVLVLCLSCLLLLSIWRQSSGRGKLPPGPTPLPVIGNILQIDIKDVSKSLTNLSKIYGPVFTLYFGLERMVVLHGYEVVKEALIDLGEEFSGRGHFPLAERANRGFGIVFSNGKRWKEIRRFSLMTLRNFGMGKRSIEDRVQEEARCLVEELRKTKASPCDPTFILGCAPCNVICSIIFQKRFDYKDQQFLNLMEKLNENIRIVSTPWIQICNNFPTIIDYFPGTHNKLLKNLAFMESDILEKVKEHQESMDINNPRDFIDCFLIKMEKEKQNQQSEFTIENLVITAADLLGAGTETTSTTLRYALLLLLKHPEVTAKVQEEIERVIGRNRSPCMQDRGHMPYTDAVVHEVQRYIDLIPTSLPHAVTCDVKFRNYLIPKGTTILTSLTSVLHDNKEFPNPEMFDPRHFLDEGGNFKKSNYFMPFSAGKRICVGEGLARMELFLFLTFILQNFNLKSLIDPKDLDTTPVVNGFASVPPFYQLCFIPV
Cytochrome P450 3A4 (Homo sapiens), sequence (P08684 whole entry, looked up): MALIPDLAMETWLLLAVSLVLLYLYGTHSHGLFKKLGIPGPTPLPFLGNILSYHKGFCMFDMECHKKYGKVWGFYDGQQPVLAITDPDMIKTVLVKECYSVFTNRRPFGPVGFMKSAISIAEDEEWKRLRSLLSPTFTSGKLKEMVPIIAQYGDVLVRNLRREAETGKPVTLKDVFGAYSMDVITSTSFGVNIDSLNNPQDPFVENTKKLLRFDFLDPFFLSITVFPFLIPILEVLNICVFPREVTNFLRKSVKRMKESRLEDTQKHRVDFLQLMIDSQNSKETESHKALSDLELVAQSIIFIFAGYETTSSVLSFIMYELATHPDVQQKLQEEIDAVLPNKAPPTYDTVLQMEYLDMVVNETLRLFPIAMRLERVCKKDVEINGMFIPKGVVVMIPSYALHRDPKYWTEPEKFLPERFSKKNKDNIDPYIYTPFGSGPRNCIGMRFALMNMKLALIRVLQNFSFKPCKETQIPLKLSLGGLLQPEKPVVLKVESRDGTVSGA
Nuclear receptor subfamily 1 group I member 2 (Homo sapiens), sequence (O75469 whole entry, looked up): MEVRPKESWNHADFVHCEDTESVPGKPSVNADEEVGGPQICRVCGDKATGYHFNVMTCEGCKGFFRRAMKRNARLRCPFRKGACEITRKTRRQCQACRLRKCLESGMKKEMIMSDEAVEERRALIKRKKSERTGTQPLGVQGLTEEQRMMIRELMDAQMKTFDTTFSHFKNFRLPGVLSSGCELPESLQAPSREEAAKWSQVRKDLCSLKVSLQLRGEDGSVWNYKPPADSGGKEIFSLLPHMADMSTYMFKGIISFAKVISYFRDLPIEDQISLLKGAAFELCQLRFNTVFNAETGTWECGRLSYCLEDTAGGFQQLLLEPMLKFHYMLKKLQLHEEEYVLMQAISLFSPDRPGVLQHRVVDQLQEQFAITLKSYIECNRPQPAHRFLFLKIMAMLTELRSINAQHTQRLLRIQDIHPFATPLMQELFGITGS

With `CCN(CC)CCNC(=O)c1ccc(NC(C)=O)cc1`, the Potency entry in [1], in [2], in [3], in test [5], in test [6] and in test [8] was “inactive” throughout. The Potency entry in test [9], in test [11], in test [12] and in test [13] was “inactive” throughout. For the same compound, the compound was called inactive in test [4]. Further, the max activation in [7] was -1.35%. Also, the Potency in [10] is 17.4 µM (active).
On to `N#C[C@@H]1C[C@@H]2C[C@@H]2N1C(=O)[C@@H](N)C12CC3CC(CC(O)(C3)C1)C2`, for which the Potency entry in [1], in [2], in test [3], in test [5], in test [6] and in test [14] was “inactive” each time. The Potency entry in [11], in test [12] and in test [13] was “inactive” each time. Moreover, in test [4], the compound was classed as inactive. Further, in test [10], the Potency was 38.9 µM (active).
Turning to `CC#N`, the Potency result in test [1], in [2], in test [3], in [5], in test [6] and in [10] was “inactive” throughout. Also, the Potency entry in test [14], in test [11], in test [12], in test [15] and in test [13] was “inactive” throughout. Also, the compound was called inactive in test [4].
For `CN1CCN(c2c(F)cc3c(=O)c(C(=O)O)cn4c3c2OCN4C)CC1`, the activity change, negative = cytotoxicity in test [1] is 4.15% [at 19 µM]; in test [3], 3.06% [at 19 µM]; in test [5], 8.88% [at 19 µM]. The caspase activation in test [2] was 0.165% [at 19 µM]. In test [4], the caspase-3/7 activation was 0.0403% [at 19 µM]. Moreover, the activation in test [6] is -8.38% [at 19 µM]. Further, the max activation in test [7] is -1.24%. Further, the Potency result in [8], in [9] and in [12] was “inactive” in each case. Further, the activity change, negative = inhibition in test [10] is -1.32% [at 23.6 µM]; in test [14] it was -8.19% [at 23.6 µM]; in test [11], 9.24% [at 23.6 µM]; in [13], 3.15% [at 23.6 µM].
For the compound `COc1ccccc1N=Nc1c(S(=O)(=O)O)cc2cc(S(=O)(=O)O)cc(NC(C)=O)c2c1O`, the Potency in test [1] was 22.9 µM (active); in test [3] it was 25.7 µM (active); in test [5], 25.7 µM (active); in [10] it was 33.5 µM (active); in test [14], 29.8 µM (active); in test [11] it was 33.5 µM (active). Also, the Potency in test [12] and in test [13] was 33.5 µM (active) throughout. Besides, the Potency entry in test [2] and in [6] was “inactive” in each case. In addition, the result in [4] was inactive.
On to `CC1CN(c2cc3c(cc2F)c(=O)c(C(=O)O)cn3-c2ccc(F)cc2F)CCN1` (centres undefined), for which the values for the activity change, negative = cytotoxicity in test [1], in test [3] and in test [5] were -4.03% [at 8.39 µM], -1.36% [at 8.39 µM] and -2.3% [at 8.39 µM], respectively. Besides, in [2], the caspase activation is -0.856% [at 8.39 µM]. Besides, in test [4], the caspase-3/7 activation is -0.241% [at 8.39 µM]. Moreover, the activation in test [6] was -2.46% [at 8.39 µM]. The activity change, negative = inhibition in test [10] was -0.211% [at 10.5 µM]; in [14], 31.4% [at 10.5 µM]; in test [11], 2.17% [at 10.5 µM]; in test [12], 1.79% [at 10.5 µM]; in [13], 4.32% [at 10.5 µM].
As to `COC(=O)c1cc(Cl)ccc1NS(=O)(=O)C(F)(F)F`, the Potency result in test [1], in test [2], in test [3], in test [5], in [6] and in test [10] was “inactive” in each case. Moreover, the Potency result in [14], in [11], in [15] and in [13] was “inactive” in each case. The call in test [4] was inactive. Besides, the Potency in [12] was 0.55 µM (active).
In the case of `C[N+](C)(C)CCOC(N)=O`, the Potency result in test [1], in test [2], in test [3], in test [5], in [6] and in test [8] was “inactive” each time. Moreover, the Potency entry in test [9], in test [10], in [14], in test [11], in [12] and in test [15] was “inactive” throughout. Besides, the Potency result in [13] is “inactive”. Moreover, the result in test [4] was inactive. Also, in [7], the max activation was 0.11%.
In the case of `CN1CCCN=C1/C=C/c1cccs1`, the Potency entry in test [1], in test [2], in test [3] and in test [5] was “inactive” each time. In addition, the result in [4] was inactive.
